Growth inhibition, inhibition and outcome data for 19 molecules are collected here from PubChem BioAssay.

A short description of test [1]: antimalarial activity against Dd2 strain (AID 2302;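 active means growth inhibition above 50% at the single 2 µM test dose, taken to imply half-maximal potency below 2 µM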;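 further: 0% = DMSO untreated growth and 100% = chloroquine plus artemisinin killed control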). The conditions noted are these: P. falciparum Dd2 in RBCs, LDH growth readout, 72 h; at 2 µM; hits give high values.
Test [2] in a line: HepG2 cytotoxicity, primary screen, cytotoxicity control for P. falciparum antimalarial project, cell-based, ATP luminescence (AID 2303;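 active means inhibition above 50%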;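 further: 0% = DMSO wells and 100% = digitonin-killed cells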). The conditions noted are these: HepG2 viability, 24-48 h, at 10 µM, hits give high values.
Test [3] concerns the target L-lactate dehydrogenase (Plasmodium falciparum (isolate CDC / Honduras)) (UniProt Q27743). Nature of the test: PfLDH activity inhibition – cell lysate, 3D7 strain, counter-screen for P. falciparum growth inhibition project (AID 2304).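 Further: 0% = vehicle and 100% = reference inhibitor.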 The conditions noted are these: P. falciparum 3D7 crude extract, LDH APAD/NBT absorbance; at 2 µM; hits give high values.
Test [4] can be described thus: inhibition of 3D7 malaria parasite growth – strain 3D7 (AID 2306).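 Further: 0% = DMSO wells and 100% = chloroquine plus artemisinin control wells.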 The conditions noted are these: P. falciparum 3D7 erythrocytic growth, LDH absorbance, 72 h; at 2 µM; hits give high values.
Test [5] has as its target Calcium-dependent protein kinase 1 (Plasmodium falciparum (isolate 3D7)) (UniProt P62344). Kind of test: PfCDPK1 kinase inhibitors, biochemical, TCAMS library (AID 1159585; cut-off not given, nearly all actives have IC50 up to about 0.98 µM;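 further: inhibitors leave more ATP so luminescence rises with inhibition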). To be noted: recombinant PfCDPK1, Kinase-Glo ATP depletion luminescence.
For test [6], the target named is Plasmodium falciparum protein kinase 6 (PK6, PF3D7_1337100) (UniProt Q8IDW1). Kind of test: PfPK6 kinase inhibitors, biochemical, TCAMS library (AID 1159586). The conditions noted are these: recombinant PfPK6, Kinase-Glo ATP depletion luminescence.
Plasmodium falciparum protein kinase 6 (PK6, PF3D7_1337100), sequence (Q8IDW1 1-305): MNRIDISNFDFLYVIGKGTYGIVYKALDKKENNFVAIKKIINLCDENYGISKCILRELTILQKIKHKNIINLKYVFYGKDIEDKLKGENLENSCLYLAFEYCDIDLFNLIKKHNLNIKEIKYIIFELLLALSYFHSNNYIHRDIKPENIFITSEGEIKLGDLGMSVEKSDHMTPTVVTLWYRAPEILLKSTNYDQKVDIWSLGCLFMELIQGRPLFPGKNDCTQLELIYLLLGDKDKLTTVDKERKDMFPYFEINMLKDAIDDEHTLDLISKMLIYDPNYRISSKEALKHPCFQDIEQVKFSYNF
In test [7] the target is Protein kinase 7 (PK7), Plasmodium falciparum 3D7 (PF3D7_0213400) (UniProt Q7YTF7). Kind of test: inhibition of Plasmodium PK7 catalytic activity – biochemical, TCAMS antimalarial set, Kinase-Glo luminescence (AID 1159587). To be noted: recombinant PfPK7, Kinase-Glo ATP depletion luminescence.
Protein kinase 7 (PK7), Plasmodium falciparum 3D7 (PF3D7_0213400), sequence (Q7YTF7 1-343): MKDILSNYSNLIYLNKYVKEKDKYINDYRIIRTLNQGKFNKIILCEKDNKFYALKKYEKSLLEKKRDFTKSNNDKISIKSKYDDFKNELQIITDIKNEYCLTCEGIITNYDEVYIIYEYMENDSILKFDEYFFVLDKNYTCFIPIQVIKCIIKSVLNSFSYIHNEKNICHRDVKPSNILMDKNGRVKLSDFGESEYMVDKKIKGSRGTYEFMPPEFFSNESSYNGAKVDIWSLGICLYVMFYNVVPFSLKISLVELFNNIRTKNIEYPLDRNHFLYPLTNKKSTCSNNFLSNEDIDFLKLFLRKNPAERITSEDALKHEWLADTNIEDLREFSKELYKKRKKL
The target in test [8] is Calcium-dependent protein kinase 4 (Plasmodium falciparum (isolate 3D7)) (UniProt Q8IBS5). Kind of test: PfCDPK4 kinase inhibitors, biochemical, TCAMS library (AID 1159588; cut-off not given, nearly all actives have IC50 up to about 0.91 µM). The conditions noted are these: recombinant PfCDPK4, Kinase-Glo ATP depletion luminescence.
Calcium-dependent protein kinase 4 (Plasmodium falciparum (isolate 3D7)), sequence (Q8IBS5 whole entry, looked up): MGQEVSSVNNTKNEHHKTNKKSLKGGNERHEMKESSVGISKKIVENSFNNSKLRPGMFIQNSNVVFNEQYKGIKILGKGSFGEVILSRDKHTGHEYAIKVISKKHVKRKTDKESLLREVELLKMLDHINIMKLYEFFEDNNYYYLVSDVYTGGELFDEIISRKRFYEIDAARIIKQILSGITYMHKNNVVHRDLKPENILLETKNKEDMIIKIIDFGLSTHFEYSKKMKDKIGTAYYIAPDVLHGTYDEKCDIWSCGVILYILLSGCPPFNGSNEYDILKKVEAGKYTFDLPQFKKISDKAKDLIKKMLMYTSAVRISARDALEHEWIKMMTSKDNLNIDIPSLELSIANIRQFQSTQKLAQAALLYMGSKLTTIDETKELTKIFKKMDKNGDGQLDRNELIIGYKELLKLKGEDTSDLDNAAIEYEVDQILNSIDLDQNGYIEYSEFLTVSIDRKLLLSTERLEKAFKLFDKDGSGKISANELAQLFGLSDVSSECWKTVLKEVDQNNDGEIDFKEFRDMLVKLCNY

Values without a mark were called inactive. For some assays here: Entries with a potency or affinity are not part of this list. Calls of active or inactive are those of the source. Unless noted, how the calls were made is not given here.

Calcium-dependent protein kinase 1 (Plasmodium falciparum (isolate 3D7)), sequence (P62344 whole entry, looked up): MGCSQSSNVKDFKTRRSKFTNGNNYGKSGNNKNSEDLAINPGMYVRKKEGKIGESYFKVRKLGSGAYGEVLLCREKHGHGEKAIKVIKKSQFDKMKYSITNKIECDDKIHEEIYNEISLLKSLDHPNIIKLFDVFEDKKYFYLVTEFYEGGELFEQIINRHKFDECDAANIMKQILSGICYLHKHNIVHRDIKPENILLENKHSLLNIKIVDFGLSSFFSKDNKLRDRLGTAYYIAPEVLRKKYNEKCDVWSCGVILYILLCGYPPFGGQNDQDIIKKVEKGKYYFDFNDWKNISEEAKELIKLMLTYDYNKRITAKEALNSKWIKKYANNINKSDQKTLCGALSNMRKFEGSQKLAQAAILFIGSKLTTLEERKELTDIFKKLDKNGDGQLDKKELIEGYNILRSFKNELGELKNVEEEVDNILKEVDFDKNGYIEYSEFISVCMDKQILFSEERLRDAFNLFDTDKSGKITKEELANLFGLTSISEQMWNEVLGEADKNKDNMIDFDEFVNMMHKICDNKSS
L-lactate dehydrogenase (Plasmodium falciparum (isolate CDC / Honduras)), sequence (Q27743 whole entry, looked up): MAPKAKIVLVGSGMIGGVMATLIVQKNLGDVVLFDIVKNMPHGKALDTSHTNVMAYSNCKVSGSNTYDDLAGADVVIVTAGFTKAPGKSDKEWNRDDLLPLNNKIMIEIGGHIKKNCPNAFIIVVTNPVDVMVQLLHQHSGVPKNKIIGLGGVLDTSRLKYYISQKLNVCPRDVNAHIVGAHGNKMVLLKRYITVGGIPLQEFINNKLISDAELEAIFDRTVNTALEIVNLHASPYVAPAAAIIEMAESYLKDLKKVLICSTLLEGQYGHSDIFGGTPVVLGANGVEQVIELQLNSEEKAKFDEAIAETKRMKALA

Take `Cc1ccc(C=C2SC(=Nc3ccccc3)NC2=O)c(C)c1`: the growth inhibition was 90% (active) in test [1] and 93% (active) in test [4]. The inhibition in test [2] is 1%; in test [3] it was -2%. Further, the result in test [5], in test [6], in test [7] and in test [8] was inactive.
As for `C1=CN(Cc2ccccc2)C=CC1=C1C=Nc2ccccc21`, the values for the growth inhibition in test [1] and in test [4] were 69% (active) and 90% (active), respectively. Moreover, the values for the inhibition in test [2] and in test [3] were 8% and -3%, respectively. Moreover, the result in test [5], in test [6], in test [7] and in test [8] was inactive.
With `Cc1ccccc1C1CCN(C2CCC(NC(=O)/C=C/c3cc(F)ccc3C(F)(F)F)CC2)CC1` (configuration not stated), the results for the growth inhibition in test [1] and in test [4] were 25% and 98% (active), respectively. The values for the inhibition in test [2] and in test [3] were 90% (active) and 2%, respectively. Besides, the result in test [5], in test [6], in test [7] and in test [8] was inactive.
Turning to `Nc1nc(N)c2c(ccc3c2ccn3Cc2ccc(F)cc2)n1`, the growth inhibition in test [1] was 96% (active); in test [4], 97% (active). The inhibition is 66% (active) in test [2] and 1% in test [3]. Besides, the outcome in test [5], in test [6], in test [7] and in test [8] was inactive.
On to `NC(N)=NCC=C(c1ccccc1)c1ccccc1`, for which the growth inhibition in test [1] was 83% (active); in test [4] it was 94% (active). The values for the inhibition in test [2] and in test [3] were 9% and 1%, respectively. Also, the result in test [5], in test [6], in test [7] and in test [8] was inactive.
In the case of `Cn1cnc2c(SCc3ccc(OCc4ccccc4)cc3)ncnc21`, the results for the growth inhibition in test [1] and in test [4] were 87% (active) and 95% (active), respectively. The results for the inhibition in test [2] and in test [3] were 1% and -6%, respectively. In addition, the outcome in test [5], in test [6], in test [7] and in test [8] was inactive.
As to `Cc1cc(Nc2ccc(O)cc2)nc2cc(O)ccc12`, the growth inhibition in test [1] was 9%; in test [4], 100% (active). Also, the inhibition was 0% in test [2] and -2% in test [3]. In addition, the result in test [5], in test [6], in test [7] and in test [8] was inactive.
As for `CC(=O)c1nccc(C)c1N`, the growth inhibition was -1% in test [1] and 92% (active) in test [4]. The results for the inhibition in test [2] and in test [3] were 10% and 1%, respectively. The result in test [5], in test [6], in test [7] and in test [8] was inactive.
As for `CC(Cc1ccc(OCCN2CCN(c3ccc(Cl)cc3)CC2)cc1)NCC(O)c1cccc(C(F)(F)F)c1` (configuration not stated), the growth inhibition in test [1] was 96% (active); in test [4], 99% (active). Besides, the inhibition was 97% (active) in test [2] and 1% in test [3]. Moreover, the result in test [5], in test [6], in test [7] and in test [8] was inactive.
Regarding `COc1ccc2nccc(N3CCC(CCNCc4cc5c(cn4)OCCO5)CC3)c2c1`, the values for the growth inhibition in test [1] and in test [4] were 99% (active) and 100% (active), respectively. For the same molecule, the inhibition in test [2] is 26%; in test [3] it was 6%. Besides, the result in test [5], in test [6], in test [7] and in test [8] was inactive.
For the molecule `O=C(NCc1ccccc1)Nc1cccc(-c2cccc(-c3nc4ccc(C(F)(F)F)cc4[nH]3)c2)c1`, the growth inhibition is 30% in test [1] and 95% (active) in test [4]. Besides, the inhibition in test [2] was 56% (active); in test [3], 0%. Moreover, the result in test [5], in test [6], in test [7] and in test [8] was inactive.
Regarding `CCN(CC)CCN(Cc1ccc(-c2ccc(C(F)(F)F)cc2)cc1)C(=O)Cn1cc(CCCCc2cccc(F)c2F)c(=O)c2ccccc21`, the growth inhibition in test [1] was 22%; in test [4], 90% (active). In addition, the figures for the inhibition in test [2] and in test [3] were 18% and -5%, respectively. Also, the result in test [5], in test [6], in test [7] and in test [8] was inactive.
Turning to `CCOc1ccccc1[C@H]1[C@H](C(=O)C(C)(C)C)N2c3ccc(Br)cc3C=CC2C12C(=O)c1ccccc1C2=O` (some centres not stated), the growth inhibition in test [1] is 94% (active); in test [4], 95% (active). In addition, the results for the inhibition in test [2] and in test [3] were 17% and 1%, respectively. Also, the outcome in test [5], in test [6], in test [7] and in test [8] was inactive.
For the molecule `CN1CCCN(Cc2ccc(-c3cccc(NC(=O)c4cccc(C#N)c4)c3)cc2)CC1`, the growth inhibition in test [1] was 64% (active); in test [4], 101% (active). In addition, the inhibition in test [2] is 17%; in test [3], -2%. Moreover, the result in test [5], in test [6], in test [7] and in test [8] was inactive.
Regarding `COc1cc2c(cc1C(F)(F)F)N(C(=O)Nc1cc(F)cc(-c3cccnn3)c1)CC2`, the growth inhibition is 34% in test [1] and 90% (active) in test [4]. The figures for the inhibition in test [2] and in test [3] were 21% and 6%, respectively. The outcome in test [5], in test [6], in test [7] and in test [8] was inactive.
`O=C(Nc1cccc(CN2CCN(Cc3cccc(O)c3)CC2)c1)c1cc2ccccc2s1`: the growth inhibition is 54% (active) in test [1] and 86% (active) in test [4]. Further, the inhibition was 13% in test [2] and 0% in test [3]. For the same molecule, the result in test [5], in test [6], in test [7] and in test [8] was inactive.
For `Cc1cc(-c2ccc(Cl)cc2)c2c(N)c(C(=O)Nc3ccc(F)cc3)sc2n1`, the growth inhibition in test [1] is 87% (active); in test [4], 97% (active). Besides, the values for the inhibition in test [2] and in test [3] were 12% and 0%, respectively. Also, the result in test [5], in test [6], in test [7] and in test [8] was inactive.
Take `CC1(C)N=C(N)N=C(N)N1c1cccc(I)c1`: the growth inhibition in test [1] was 85% (active); in test [4], 95% (active). The inhibition in test [2] is 68% (active); in test [3] it was -2%. The outcome in test [5], in test [6], in test [7] and in test [8] was inactive.
With `COc1cc(F)c2ncc(Cl)c(C(O)CN3CCC(NC(=O)c4ccc5c(n4)NC(=O)CO5)CC3)c2c1` (configuration not stated), the figures for the growth inhibition in test [1] and in test [4] were 100% (active) and 102% (active), respectively. Besides, the inhibition in test [2] was 22%; in test [3], -1%. The outcome in test [5], in test [6], in test [7] and in test [8] was inactive.
